# Test results from PubChem BioAssay AID1508601 (ICCB-Longwood Screening Facility, Harvard Medical School, 2020).
# Out of some 5,700 compounds screened, about 85 (1%) were called active. Rule as the data show it: active = p53-positive nuclei above about 36% (passing the limit was not always enough); inactive = the rest. The entries come from a sample that favours actives as a whole.
# How the values were obtained:
# [1] = nuclear p53 accumulation, HPV+ cells – imaging, p53-positive nuclei imaging, 24 h, 48 h (AID 1508601); conditions: 24/48 h
# [2] = target: Cellular tumor antigen p53 (Homo sapiens) (UniProt P04637); test: as above; conditions: 24/48 h, stronger effect = higher value
# Cellular tumor antigen p53 (Homo sapiens), sequence (P04637 whole entry, looked up): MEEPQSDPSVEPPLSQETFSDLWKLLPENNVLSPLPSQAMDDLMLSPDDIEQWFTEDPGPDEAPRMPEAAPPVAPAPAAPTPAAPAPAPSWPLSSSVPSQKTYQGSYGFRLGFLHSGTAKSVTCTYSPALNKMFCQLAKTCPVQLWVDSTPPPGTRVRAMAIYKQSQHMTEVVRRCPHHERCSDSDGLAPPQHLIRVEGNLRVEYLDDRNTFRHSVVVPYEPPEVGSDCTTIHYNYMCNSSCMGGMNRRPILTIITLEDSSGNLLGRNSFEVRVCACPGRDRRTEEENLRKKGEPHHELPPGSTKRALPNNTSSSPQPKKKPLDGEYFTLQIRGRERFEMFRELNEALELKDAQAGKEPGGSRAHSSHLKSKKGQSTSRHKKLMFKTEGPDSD
# [3] = measured here: cell number at 24 h, Library stock concentration: 10 mM
# [4] = measured here: cell number at 48 h, Library stock concentration: 10 mM
# [5] = Library stock concentration: 10 mM
# [6] = measured here: p53 positive nuclei at 24 h, Library stock concentration: 10 mM
# [7] = measured here: cell number at 24 h, concentration not given here
# [8] = measured here: cell number at 48 h, concentration not given here
# [9] = measured here: p53 positive nuclei at 24 h, concentration not given here
compound,measurement,setting,value
Cc1sc2c(c1C)C(c1ccc(Cl)cc1)=NC(CC(=O)Nc1ccc(O)cc1)c1nnc(C)n1-2 (stereo not drawn),"nuclei count, normalised","[1]; measured here: cell number at 24 h, Library stock concentration: 80 uM",110%
same,"nuclei count, normalised","[1]; measured here: cell number at 24 h, Library stock concentration: 400 uM",120%
same,"nuclei count, normalised","[1]; measured here: cell number at 24 h, Library stock concentration: 2 mM",113%
same,"nuclei count, normalised","[1]; measured here: cell number at 24 h, Library stock concentration: 3.33 mM",119%
same,"nuclei count, normalised",[1]; [3],114%
same,"nuclei count, normalised","[1]; measured here: cell number at 48 h, Library stock concentration: 80 uM",108%
same,"nuclei count, normalised","[1]; measured here: cell number at 48 h, Library stock concentration: 400 uM",119%
same,"nuclei count, normalised","[1]; measured here: cell number at 48 h, Library stock concentration: 2 mM",111%
same,"nuclei count, normalised","[1]; measured here: cell number at 48 h, Library stock concentration: 3.33 mM",117%
same,"nuclei count, normalised",[1]; [4],109%
same,"p53-positive nuclei, normalised",[2]; Library stock concentration: 80 uM,0.0544% (inactive)
same,"p53-positive nuclei, normalised",[2]; Library stock concentration: 400 uM,0.0288% (inactive)
same,"p53-positive nuclei, normalised",[2]; Library stock concentration: 2 mM,3.49% (inactive)
same,"p53-positive nuclei, normalised",[2]; Library stock concentration: 3.33 mM,3.67% (inactive)
same,"p53-positive nuclei, normalised",[2]; [5],9.67% (inactive)
same,"p53-positive nuclei, normalised","[2]; measured here: p53 positive nuclei at 24 h, Library stock concentration: 80 uM",0.123%
same,"p53-positive nuclei, normalised","[2]; measured here: p53 positive nuclei at 24 h, Library stock concentration: 400 uM",0.712%
same,"p53-positive nuclei, normalised","[2]; measured here: p53 positive nuclei at 24 h, Library stock concentration: 2 mM",19.6%
same,"p53-positive nuclei, normalised","[2]; measured here: p53 positive nuclei at 24 h, Library stock concentration: 3.33 mM",10.4%
same,"p53-positive nuclei, normalised",[2]; [6],46.6%
CCCCC/C=C\C/C=C\C/C=C\C/C=C\CCCC(=O)N[C@@H](CO)C(=O)O,"nuclei count, normalised",[1]; [7],108%
same,"nuclei count, normalised",[1]; [8],107%
same,"p53-positive nuclei, normalised",[2]; concentration not given here,0.0364% (inactive)
same,"p53-positive nuclei, normalised",[2]; [9],-0.0848%
C=C(C)[C@@H]1CCC(C)=C[C@H]1c1c(OC)cc(CCCCC)cc1OC,"nuclei count, normalised",[1]; [7],107%
same,"nuclei count, normalised",[1]; [8],109%
same,"p53-positive nuclei, normalised",[2]; concentration not given here,0.00281% (inactive)
same,"p53-positive nuclei, normalised",[2]; [9],-0.021%
CCCCC/C=C\C/C=C\C/C=C\C/C=C\CCCC(=O)NC1CC1,"nuclei count, normalised",[1]; [7],110%
same,"nuclei count, normalised",[1]; [8],110%
same,"p53-positive nuclei, normalised",[2]; concentration not given here,-0.0789% (inactive)
same,"p53-positive nuclei, normalised",[2]; [9],-0.0843%
CC1OC(O[C@H]2CC[C@@]3(C)[C@@H](CC[C@@H]4[C@H]3CC[C@]3(C)[C@@H](C5=CC(=O)OC5)CC[C@]43O)C2)CC(O)C1O (stereo partly drawn),"nuclei count, normalised","[1]; measured here: cell number at 24 h, Library stock concentration: 500 nM",65.6%
same,"nuclei count, normalised","[1]; measured here: cell number at 24 h, Library stock concentration: 1.5 uM",57.4%
same,"nuclei count, normalised","[1]; measured here: cell number at 24 h, Library stock concentration: 4.6 uM",53%
same,"nuclei count, normalised","[1]; measured here: cell number at 24 h, Library stock concentration: 13.7 uM",48.6%
same,"nuclei count, normalised","[1]; measured here: cell number at 24 h, Library stock concentration: 41 uM",45.4%
same,"nuclei count, normalised","[1]; measured here: cell number at 24 h, Library stock concentration: 123 uM",41.8%
same,"nuclei count, normalised","[1]; measured here: cell number at 24 h, Library stock concentration: 370 uM",40.1%
same,"nuclei count, normalised","[1]; measured here: cell number at 24 h, Library stock concentration: 1.111 mM",41.7%
same,"nuclei count, normalised","[1]; measured here: cell number at 24 h, Library stock concentration: 3.333 mM",42.7%
same,"nuclei count, normalised",[1]; [3],42.7%
same,"nuclei count, normalised","[1]; measured here: cell number at 48 h, Library stock concentration: 500 nM",46.8%
same,"nuclei count, normalised","[1]; measured here: cell number at 48 h, Library stock concentration: 1.5 uM",37.2%
same,"nuclei count, normalised","[1]; measured here: cell number at 48 h, Library stock concentration: 4.6 uM",33.8%
same,"nuclei count, normalised","[1]; measured here: cell number at 48 h, Library stock concentration: 13.7 uM",32.8%
same,"nuclei count, normalised","[1]; measured here: cell number at 48 h, Library stock concentration: 41 uM",29.8%
same,"nuclei count, normalised","[1]; measured here: cell number at 48 h, Library stock concentration: 123 uM",30.1%
same,"nuclei count, normalised","[1]; measured here: cell number at 48 h, Library stock concentration: 370 uM",27.4%
same,"nuclei count, normalised","[1]; measured here: cell number at 48 h, Library stock concentration: 1.111 mM",28.3%
same,"nuclei count, normalised","[1]; measured here: cell number at 48 h, Library stock concentration: 3.333 mM",30.1%
same,"nuclei count, normalised",[1]; [4],29%
same,"p53-positive nuclei, normalised",[2]; Library stock concentration: 500 nM,1.14% (inactive)
same,"p53-positive nuclei, normalised",[2]; Library stock concentration: 1.5 uM,2.17% (inactive)
same,"p53-positive nuclei, normalised",[2]; Library stock concentration: 4.6 uM,5.96% (inactive)
same,"p53-positive nuclei, normalised",[2]; Library stock concentration: 13.7 uM,13.9% (inactive)
same,"p53-positive nuclei, normalised",[2]; Library stock concentration: 41 uM,17.9% (inactive)
same,"p53-positive nuclei, normalised",[2]; Library stock concentration: 123 uM,17.3% (inactive)
same,"p53-positive nuclei, normalised",[2]; Library stock concentration: 370 uM,15.8% (inactive)
same,"p53-positive nuclei, normalised",[2]; Library stock concentration: 1.111 mM,18.6% (inactive)
same,"p53-positive nuclei, normalised",[2]; Library stock concentration: 3.333 mM,15.3% (inactive)
same,"p53-positive nuclei, normalised",[2]; [5],14% (inactive)
same,"p53-positive nuclei, normalised","[2]; measured here: p53 positive nuclei at 24 h, Library stock concentration: 500 nM",0.0832%
same,"p53-positive nuclei, normalised","[2]; measured here: p53 positive nuclei at 24 h, Library stock concentration: 1.5 uM",0.441%
same,"p53-positive nuclei, normalised","[2]; measured here: p53 positive nuclei at 24 h, Library stock concentration: 4.6 uM",2.38%
same,"p53-positive nuclei, normalised","[2]; measured here: p53 positive nuclei at 24 h, Library stock concentration: 13.7 uM",2.28%
same,"p53-positive nuclei, normalised","[2]; measured here: p53 positive nuclei at 24 h, Library stock concentration: 41 uM",1.13%
same,"p53-positive nuclei, normalised","[2]; measured here: p53 positive nuclei at 24 h, Library stock concentration: 123 uM",0.939%
same,"p53-positive nuclei, normalised","[2]; measured here: p53 positive nuclei at 24 h, Library stock concentration: 370 uM",1.03%
same,"p53-positive nuclei, normalised","[2]; measured here: p53 positive nuclei at 24 h, Library stock concentration: 1.111 mM",1.24%
same,"p53-positive nuclei, normalised","[2]; measured here: p53 positive nuclei at 24 h, Library stock concentration: 3.333 mM",1.62%
same,"p53-positive nuclei, normalised",[2]; [6],0.952%
CO[C@H]1[C@H](O)[C@@H](O[C@H]2CC[C@]3(C=O)C4CC[C@]5(C)[C@@H](C6=CC(=O)OC6)CC[C@]5(O)C4CC[C@@H]3C2)O[C@@H](C)[C@@H]1O (stereo partly drawn),"nuclei count, normalised",[1]; [7],35.5%
same,"nuclei count, normalised",[1]; [8],25.2%
same,"p53-positive nuclei, normalised",[2]; concentration not given here,50.3% (active)
same,"p53-positive nuclei, normalised",[2]; [9],2.96%
C[C@@H]1O[C@@H](O[C@H]2CC[C@]3(C=O)C4CC[C@]5(C)[C@@H](C6=CC(=O)OC6)CC[C@]5(O)C4CC[C@]3(O)C2)[C@H](O)[C@H](O)[C@H]1O (stereo partly drawn),"nuclei count, normalised",[1]; [7],35.2%
same,"nuclei count, normalised",[1]; [8],23.7%
same,"p53-positive nuclei, normalised",[2]; concentration not given here,28.5% (inactive)
same,"p53-positive nuclei, normalised",[2]; [9],2.41%
O=c1c2cc(F)ccc2ncn1Cc1cn2ccccc2n1,"nuclei count, normalised",[1]; [7],98.7%
same,"nuclei count, normalised",[1]; [8],106%
same,"p53-positive nuclei, normalised",[2]; concentration not given here,-0.262% (inactive)
same,"p53-positive nuclei, normalised",[2]; [9],-0.23%
CCCCC/C=C\C/C=C\C/C=C\C/C=C\CCCC(=O)NC,"nuclei count, normalised",[1]; [7],104%
same,"nuclei count, normalised",[1]; [8],99.6%
same,"p53-positive nuclei, normalised",[2]; concentration not given here,0.0321% (inactive)
same,"p53-positive nuclei, normalised",[2]; [9],-0.0963%
